Bioassay records deposited in PubChem BioAssay by Broad Institute.
aSyn UTR act: Activators working through SNCA 5'UTR binding (MLPCN); actives 7.1% (n = 300,000); activity score, % (tested at 7.5 µM), hits read low; AID 1814; alpha-synuclein 5'UTR reporter, activators screen; in the data active = activity score below about -60%
An asterisk follows results filed as active. Not all results are given here.

SMILES | aSyn UTR act
Clc1ccc(OCc2nc3ccccc3[nH]2)cc1 | -139.2*
Cc1ccccc1NC(=O)CSC1=C(C#N)C(c2ccsc2)CC(=O)N1 (configuration not stated) | -83.8*
COc1ccc(-c2nc3cccc(C)n3c2NCC2CCCO2)cc1O (configuration not stated) | -99.4*
O=C(c1ccccc1)[C@H]1[C@H](c2ccccc2)[C@@]2(N=C(c3ccccc3)OC2=O)C2c3ccccc3C=NN21 (some centres not stated) | -110.4*
CCCC(=O)Nc1ccc(NC(=O)c2cccs2)cn1 | -104.7*
CCCC(=O)N=C1SC2CS(=O)(=O)CC2N1c1ccc(-c2nc3ccc(C)cc3s2)cc1 (configuration not stated) | -132.2*
CCN(CC)c1ccc(/C=N/NC(=O)Cc2cccs2)c(O)c1 | 59.9
N#Cc1c(NC(=O)C2CC2)sc2c1CCCCC2 | -119.2*
COc1ccc(NC(=S)Nc2cc(C)ccn2)c(OC)c1 | -243.3*
CN(C)c1ccc(N=C/C=C2/N(C)c3ccccc3C2(C)C)cc1 | -83.6*
O=C1OC(c2ccc(Cl)cc2)/C(=C(/O)c2ccccc2)C1=O (configuration not stated) | -66.5*
CSc1ccccc1-c1nnc(-c2ccc(C)cc2)o1 | -105.8*
COCCNC(=O)c1ccc(-c2csc(C)n2)cc1 | -64.0*
Cc1ccc(S(=O)c2snnc2C)cc1 (configuration not stated) | -66.0*
c1cncc(-c2noc(C34CC5CC(CC(C5)C3)C4)n2)c1 | -86.9*
Cc1ccc(-c2nc(C(=O)NCCCN3CCOCC3)cc3c2[nH]c2ccccc23)cc1 | -64.5*
CCOc1ccc(N(CC(=O)Nc2ccccc2C)S(=O)(=O)c2c(C)noc2C)cc1 | 58.7
Cc1ccc(-c2nc(C=Nc3ccc(O)cc3)c(O)o2)cc1 | -94.7*
Cc1ccc(C2=CSC3=NNC4(CCCCC4)NN23)cc1 | -126.0*
Cc1c2cnn(CC(=O)NC3CCCC3)c(=O)c2c(C)n1Cc1ccccc1 | -100.3*
Cc1cc(C(=O)CSc2nc3ccccc3o2)c(C)n1C1CC1 | -164.5*
O=C(NCc1cccnc1)c1cc(-c2ccccc2)on1 | -88.7*
c1ccc2[nH]c(CSc3nccs3)nc2c1 | -79.2*
COc1ccc(Cn2c(C3CC3)nc3ccc(NC(=O)c4ccco4)cc3c2=O)cc1 | -151.5*
O=C(Nc1ccc([N+](=O)[O-])cc1)Nc1nc(-c2ccc(Cl)s2)cs1 | 91.5
SMILES | aSyn UTR act
CN(c1cccc(NC(=O)c2ccc(C(C)(C)C)cc2)c1)S(C)(=O)=O | -174.3*
CCN(CCn1cccn1)C(=O)c1cc(COc2cc(C)ccc2C)on1 | -79.0*
COc1cccc(Nc2ncnc3ccccc23)c1 | -122.6*
Cc1cccc(-n2nnc(C(=O)Nc3ccc(F)cc3)c2N)c1 | -195.7*
CCc1ccc(NC(=O)CCC(=O)Nc2nnc(C(F)(F)F)s2)cc1 | -73.1*
Oc1oc(-c2ccc(Br)cc2)nc1/C=N/c1ccccn1 | -81.4*
CCS(=O)(=O)N1CCCC(c2nc(-c3cccc(OC)c3)no2)C1 (configuration not stated) | -102.3*
O=C(CN1C(=O)c2ccccc2S1(=O)=O)c1ccc(Cl)cc1Cl | 77.7
Cc1cc(N/C=C/C(=O)c2ccc(Br)cc2)no1 | -198.1*
COc1cc(/C=N/n2cnnc2)ccc1OS(=O)(=O)c1ccccc1[N+](=O)[O-] | -177.8*
S=C(c1ccc(-c2cccc(Cl)c2)o1)N1CCCCC1 | -110.8*
CC(C)(C)NC(=O)Nc1ccc2nccnc2c1 | -96.4*
N/C(=N\OC(=O)/C=C/c1ccccc1)c1ccncc1 | -133.0*
CC1(C)N=C(N)N=C(N)N1c1ccc(OCCCOc2ccccc2)c(Cl)c1 | 78.3
COc1ccc(C(=O)Nc2ccccc2C(=O)Nc2cccc(C)n2)cc1 | -86.1*
Oc1ccc(-c2csc(-c3cccnc3)n2)c(O)c1 | -100.9*
CC(C)Nc1ncnc2c1cnn2-c1ccc(Cl)cc1 | 56.3
COc1cccc(NC(=O)Nc2cccc(C)n2)c1 | -110.2*
Clc1cccc(Cl)c1/C=C/c1ccn[nH]1 | -232.3*
Cc1ccc(NC(=O)NCc2cccn2C)cc1C | -123.5*
Cc1ccc(NC(=O)Cc2noc3ccccc23)cc1 | -172.8*
COc1cccc(-c2nnc3sc(-c4ccccc4)nn23)c1 | -69.0*
COc1ccc(/C=N/Nc2nc3ccccc3[nH]2)cc1OC | -228.1*
Cc1occc1C(=O)Nc1ccc(Br)cc1F | -165.3*
Cc1ccc(NC(=O)COc2ccc(C3SCCS3)cc2)cc1 | -69.4*
SMILES | aSyn UTR act
CC1CCN(c2nc3ccc(C(=O)O)cc3s2)CC1 | 106.0
COc1ccc(C(=O)Nc2cc3c(cc2Cl)OCCCO3)cc1 | -148.2*
CC1CCC(NC(=O)c2ccc(NC(=O)c3ccc(=O)[nH]c3)cc2)CC1 (configuration not stated) | -67.5*
COc1ccc(N2Cc3ccc(OC)c(OC)c3C2=O)cc1 | -223.7*
Cc1ccc(-c2ccc(SCC(=O)c3ccccc3)nn2)cc1 | -64.9*
CCOc1ccc(/C=C2\SC(=S)N(CCC(=O)O)C2=O)cc1 | 114.6
COCCCNc1nc(N)c([N+](=O)[O-])c(NCc2ccccc2)n1 | 56.5
Cc1ccccc1C(=O)NC1CCCCCCC1 | -147.7*
Cc1[nH]c2ccccc2c1/C=C/c1nc2ccccc2c(=O)n1CCO | -62.3*
COc1ccccc1/C=C/C(=O)Nc1cccnc1Cl | -132.5*
O=C(NCCc1ccccc1Cl)c1ccc2nc3ccccc3c(=O)n2c1 | -100.2*
O=[N+]([O-])c1ccccc1/C=N/NC1=NCCCCC1 | -173.0*
N/C(=N\OC(=O)Cc1cccc2ccccc12)c1ccccn1 | -156.0*
COc1cc(C(=O)N/N=C/c2sccc2C)cc(OC)c1OC | 114.1
COc1cc(C)ccc1OCCOc1ccccc1Cl | -208.0*
CSc1nc2ccc(NC(=O)C3CCCO3)cc2s1 (configuration not stated) | -125.4*
Clc1nc(-c2cccnc2)nc2scc(-c3ccccc3)c12 | -134.3*
CSc1ccccc1NC(=O)C(=O)c1c[nH]c2ccccc12 | -146.0*
COc1ccc(C(=O)NCCC2=CCCCC2)cc1OC1CCN(C(C)C)CC1 | -74.5*
O=C1NCCN/C1=C\C(=O)c1ccc(Br)cc1 | -120.1*
COC(=O)CSc1nc2cc(C)cc(C)c2cc1C#N | -180.1*
O=C(/C(=C\c1ccccc1)c1nc2ccccc2[nH]1)c1ccc(Cl)cc1 | -227.9*
Cc1nc(NC(=O)c2cccs2)ccc1Br | -284.2*
O=C(N/N=C/c1cc(Br)ccc1O)c1ccccc1Cl | 67.1
CCc1ccc2[nH]c(=O)c(CN(CCN(CC)CC)C(=O)Nc3ccccc3OC)cc2c1 | -62.5*
SMILES | aSyn UTR act
O=c1c2ccccc2sc2ccc(NCCCN3CCOCC3)cc12 | -158.4*
Cc1ccc(/C=C/C(=O)Nc2ccc(N(C)C)cc2)o1 | -193.3*
COc1ccccc1C(O)Cc1nc2ccccc2n1C (configuration not stated) | -87.5*
CCCC(NCC(O)COc1ccc(-c2ccccc2)cc1)c1ccccc1 (configuration not stated) | 82.8
Cc1ccc(/C(N)=N/OC(=O)c2cccc(F)c2)cc1 | -262.2*
O=C(c1ccc([N+](=O)[O-])o1)N1CCc2ccccc2C1 | -103.3*
COc1ccc(/C=C/C(=O)O/N=C(\N)c2ccccc2)cc1OC | -138.4*
Cc1ccc(NC(=O)NCCCN2CCCC2=O)cc1Cl | -66.4*
COc1ccccc1OCCCOc1ccc(C)cc1Br | -138.8*
CCOc1ccc(N(CC(=O)Nc2cc(C)cc(C)c2)S(C)(=O)=O)cc1 | -87.6*
COC(=O)c1ccc(NC(=O)CSc2ccccc2)cc1 | -128.9*
N=C1/C(=C/c2ccc(OCc3ccccc3)cc2)C(=O)N=C2SC(CC(=O)N3CCOCC3)=NN12 | -95.1*
O=C1OC(c2ccccc2)=C/C1=C\N1CCOCC1 | -66.9*
Cc1cc(/C([O-])=C(/C(=S)Nc2ccc(F)cc2)[n+]2ccccc2)c(C)n1-c1ccc(F)cc1 | -121.1*
CCOC(=O)C1(CCc2ccccc2)CCN(C(=O)CCn2cncn2)CC1 | -99.0*
O=C(Nc1ccccc1)Nc1nnc(-c2ccccc2)o1 | -63.3*
Cc1cccc(OCCCC(=O)Nc2ccc(N(C)C)cc2)c1 | -88.5*
CCN1CCN(c2ncnc3c2cnn3-c2ccc(Cl)cc2)CC1 | -63.3*
